The campaign covered roughly 190,000 compounds. About 1,300 (0.68%) were called active. The list comes from a sample in which actives are over-represented; it also holds similar structures and randomly drawn compounds. A number with no mark means an inactive call. Rule as the data show it: active = inhibition above about 50%; inactive = the rest.
These compounds were tested against Mannose-6-phosphate isomerase (Homo sapiens) (UniProt P34949) (assay: MPI inhibition at elevated mannose 6-phosphate – biochemical, fluorescence intensity, high mannose 6-phosphate, primary screen (AID 1220)). Conditions: recombinant PMI enzyme, coupled fluorescence intensity; at 20 µM; hits give high values.
Chain of Mannose-6-phosphate isomerase (Homo sapiens) (P34949 whole entry, looked up): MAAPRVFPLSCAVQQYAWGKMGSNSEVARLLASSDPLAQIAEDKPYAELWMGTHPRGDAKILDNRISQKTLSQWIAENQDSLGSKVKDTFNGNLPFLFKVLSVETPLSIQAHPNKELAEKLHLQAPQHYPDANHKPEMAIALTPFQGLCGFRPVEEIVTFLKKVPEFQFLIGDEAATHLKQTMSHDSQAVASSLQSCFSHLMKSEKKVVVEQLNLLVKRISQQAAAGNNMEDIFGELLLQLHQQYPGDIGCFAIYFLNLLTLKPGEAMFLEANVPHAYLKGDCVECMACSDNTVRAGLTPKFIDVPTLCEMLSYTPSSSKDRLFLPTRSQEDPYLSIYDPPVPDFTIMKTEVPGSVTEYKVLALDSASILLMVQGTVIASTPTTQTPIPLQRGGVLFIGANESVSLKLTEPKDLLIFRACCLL

Structure (SMILES)	inhibition
O=C(c1cnn(-c2ccccc2)c1)c1ccc2ccccc2c1O	23.1%
O=C(CSC1=NCCS1)Nc1cccc2ccccc12	2.9%
COc1ccc(N=Cc2cc(Cc3ccccc3Cl)cc([N+](=O)[O-])c2O)cc1OC	54.9% (active)
Cc1cc(C)c(C(=O)COc2cccnc2[N+](=O)[O-])cc1C	24.3%
CCNc1cc(N2CCCC2)ccc1[N+](=O)[O-]	32.8%
COc1ccc(/C=N\NC(=O)C2C(=O)NCC2c2ccccc2)cc1O (stereo not drawn)	8.9%
CC(=O)N1CCN=C1SCc1ccc(C)cc1	5.8%
CC(C)(C)c1ccc(NC(=O)CNC2CCCc3ccccc32)cc1 (stereo not drawn)	-3.2%
Cc1ccc(C(=O)N/C(=C/c2ccccc2)C(=O)NCC2CCCO2)cc1 (stereo not drawn)	-4.3%
CCOc1cc(N2CCOCC2)c(OCC)cc1NC(=O)c1ccc(C)cc1	27.3%
O=C(NCc1ccccc1)C1=C[C@H](c2csc3ccccc23)C[C@H](OCCCCO)O1	53.9% (active)
Cc1ccc2cn[nH]c2c1N	58.3% (active)
Cc1nnc(N/N=C/c2ccccc2O)n1N	52.5% (active)
C=CCn1c(NC(=O)c2ccccc2Cl)c(C#N)c2nc3ccccc3nc21	54.5% (active)
Cc1ccc(/C=C2\SC(=S)N(C3CCS(=O)(=O)C3)C2=O)o1 (stereo not drawn)	41.2%
CCCCCCCCNc1nc(Cl)nc(NCCN2CCOCC2)n1	-7.1%
C#Cc1ccc([C@H]2C=C(C(=O)O)O[C@@H](OCc3ccc(CO)cc3)C2)cc1	9.9%
CCOc1cc(NC(=S)NCCCN2CCOCC2)c(OCC)cc1NC(=O)c1ccc(C)cc1	52.6% (active)
COc1ccc(C(=O)N(CN2CCCC2=O)c2ccccc2OC)cc1OC	18.2%
CCOC(=O)N1CCN(c2cc(=O)n(-c3ccccc3C)c(=O)[nH]2)CC1	-8%
COc1ccc2c(c1)CC/C(=C/c1cc(OC)c(OC)c(OC)c1)C2=O	52.2% (active)
CCn1c(-c2ccccc2Cl)nn(CC(=O)Nc2cc(Cl)ccc2Cl)c1=S	4.7%
O=C(COC(=O)c1cc2c(s1)CCCC2)Nc1ccc(Cl)cn1	4.6%
CN(CCO)c1cc(N2CCN(C(=O)c3ccco3)CC2)c2nonc2c1[N+](=O)[O-]	12.4%
COc1ccc(CN=CC2=C(O)CC(C)(C)CC2=O)cc1	12.4%
C=CCSC1=N/C(=C\c2cc(OCC)c(OC(C)=O)c([N+](=O)[O-])c2)C(=O)S1	38.8%
O=C(OCC(=O)N1CCN(C(=O)c2ccco2)CC1)c1cc(-c2cccc(Br)c2)nc2ccccc12	9.6%
COc1ccccc1NC(=O)c1sc2nc(-c3ccco3)ccc2c1N	11.5%
